# Most compounds without a hit are left out; they make up all but 1.6% or so of the library.
# m5-HT2A agonist: activates the mouse 5-HT2A serotonin receptor | activation, % at 7.6 µM | P35363 | CHO-K1 mHTR2A beta-arrestin complementation, luminescence; percent of 30 µM serotonin response | 360,000 tested, 0.66% active;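 active = activation above a run cutoff, the mean activation of all tested compounds plus 3 SD, cut at about 14% in these data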;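 note: 0% = plate median of compound wells and 100% = 30 µM serotonin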
# Target sequence (P35363 whole entry, looked up): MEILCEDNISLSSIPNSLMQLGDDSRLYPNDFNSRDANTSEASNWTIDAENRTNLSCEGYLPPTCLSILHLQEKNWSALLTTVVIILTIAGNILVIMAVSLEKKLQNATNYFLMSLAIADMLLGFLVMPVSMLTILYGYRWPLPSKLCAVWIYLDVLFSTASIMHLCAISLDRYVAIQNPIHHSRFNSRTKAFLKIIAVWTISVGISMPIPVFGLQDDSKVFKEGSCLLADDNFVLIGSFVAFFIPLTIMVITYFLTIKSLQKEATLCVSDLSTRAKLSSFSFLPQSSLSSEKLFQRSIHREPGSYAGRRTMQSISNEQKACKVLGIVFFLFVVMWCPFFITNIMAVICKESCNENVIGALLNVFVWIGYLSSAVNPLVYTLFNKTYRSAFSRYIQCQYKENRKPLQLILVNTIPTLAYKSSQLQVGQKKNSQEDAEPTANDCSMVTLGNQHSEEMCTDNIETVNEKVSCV
# MOR-DOR inv ag: mu-delta opioid heterodimer inverse agonism; P35372+P41143; cell-based MOR-DOR heterodimer luminescence; 340,000 tested, 0.21% active; inhibition, % at 9.3 µM; in the data active = inhibition above about 22%, passing the limit was not always enough;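 note: 0% = cells with DMSO and 100% = wells without cells with DMSO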
# HTR5A inv ag: HTR5A inverse agonism, opioid heterodimer counter-screen | P47898 | HTR5A cell line, luminescence | inhibition, % at 9.3 µM | 340,000 tested, 0.083% active; in the data active = inhibition mostly above about 23%, no sharp cut-off; inactive = mostly below about 18%;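 note: 0% = cells with DMSO and 100% = no-cell wells with DMSO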
# OPRM1-OPRD1 ag: agonists of human mu-delta opioid receptor heterodimerization; cells, OPRM1-OPRD1 heterodimerization, luminescence; activation, % at 9.3 µM; 340,000 tested, 0.3% active; P35372+P41143; in the data active = activation above about 18%;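 note: 0% = vehicle-treated cells and 100% = reference agonist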
# HTR5A ag: counter-screen for OPRM1-OPRD1 agonists: human HTR5A agonism; P47898; HTR5A agonist assay, luminescence, cell-based; activation, % at 9.3 µM; 340,000 tested, 0.61% active; in the data active = activation mostly above about 9.5%, no sharp cut-off; inactive = mostly below about 7.6%;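 note: 0% = cells with vehicle only and 100% = reference agonist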
# OPRM1 ag: OPRM1 agonism in mouse HTR2A counterscreen; U2OS OPRM1 beta-arrestin PathHunter, luminescence; DMSO 0%, DAMGO 9.3 µM 100%; 2,300 tested, 5.3% active; AID 624380; shares compounds with m5-HT2A agonist; activation, % at 9.3 µM;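 active = mean activation above the mean of DMSO-only wells plus 3 SD, cut at about 0.5% in these data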
# HTR2A ag conf: mouse HTR2A agonism confirmed. shares compounds with m5-HT2A agonist. CHO-K1 PathHunter beta-arrestin recruitment, luminescence; DMSO 0%, 30 µM serotonin 100%. activation, % at 7.6 µM. 2,300 tested, 19% active;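 active = mean activation across triplicates above the hit threshold derived in the original primary screen, cut at about 15% in these data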
# The depositor's hits bear a star; · = no result shown.
SMILES,m5-HT2A agonist,MOR-DOR inv ag,HTR5A inv ag,OPRM1-OPRD1 ag,HTR5A ag,OPRM1 ag,HTR2A ag conf
CCN(C[C@H]1N[C@@](C)(C(=O)OC)[C@H]2C(=O)N(C)C(=O)[C@@H]12)S(=O)(=O)c1ccc(C(F)(F)F)cc1,-2,8,8,-2,-2,·,·
COC(=O)C1=C(CS(=O)(=O)c2cc(Cl)ccc2OC)NC(=O)NC1c1ccc(O)c(OC)c1 (stereo not drawn),15*,14,-15,-3,-1,-1,1
O=[N+]([O-])c1ccc(/C=C2\CCC(C3=CCCC3)=C2N2CCOCC2)cc1,-1,4,15,-1,-1,·,·
S=C(Nc1ccccc1Cl)NC1CCN(Cc2ccccc2)CC1,-5,-10,-22,2,1,·,·
Fc1ccccc1-c1cc2ncccc2cn1,-8,2,0,0,4,·,·
CC(=O)c1ccc(N2CCN(C(=O)c3cc(-c4ccncc4)nc4ccc(Cl)cc34)CC2)cc1,15*,0,-17,0,8,-1,-3
O=C(NCCCN1CCN(c2cccc(Cl)c2)CC1)c1cccc(N2CCCC2=O)c1,17*,7,2,-1,-2,-1,4
Cc1ccc(CN2CCN(c3ccccn3)CC2)s1,49*,12,14,-2,0,0,103*
CCCCNC(=O)c1nc(-c2cc3ccccc3[nH]2)oc1-c1cccc(C(F)(F)F)c1,16*,·,·,·,·,0.7*,12
CCN(CC)S(=O)(=O)c1ccc2nnn(O)c2c1,3,13,4,-2,-1,·,·
CN(Cc1ccccc1)C(=O)c1ncn2c1C(=O)N(C)CC2,-2,·,·,·,·,·,·
CCNC(=O)CCS(=O)(=O)c1ccc2ccccc2c1,16*,12,-5,-2,2,0,-3
C/C(=C\c1ccccc1)CN1CCN(c2ccccc2)CC1,19*,-29,-13,6,3,0,41*
C#CCOCCOCCOCCNc1nc(N2CCOCC2)nc(N2CCN(C(=O)CCCCCCCCCCNC(=O)[C@@H](CCC(=O)O)n3cc(CCCCCN)nn3)CC2)n1,15*,2,-38,0,1,-1,-2
CC1=C(C(=O)N(C(C)C)C(C)C)CC(CC(=O)NC2CCCCC2)C(=O)N1Cc1ccc(C(C)(C)C)cc1 (stereo not drawn),4,·,·,·,·,·,·
COc1cccc(CN2CCN(C(=O)c3ccco3)CC2)c1,37*,13,7,-3,-2,-1,109*
O=C(COC(=O)c1ccc(O)cc1O)NC(=O)NCc1ccccc1,-2,15,21,-4,0,·,·
O=C(NCc1cccs1)C1CCCN1C(=O)Nc1cccc(F)c1 (stereo not drawn),17*,18,8,-4,-3,-1,-5
O=C(Cn1c2ccccc2c(=O)c2cc([N+](=O)[O-])ccc21)Nc1ccccc1Cl,-1,5,30,-1,4,·,·
CN(C)c1ccc(O)c2c1CC1CC3C(N(C)C)C(=O)C(C(N)=O)=C(O)[C@@]3(O)C(=O)C1=C2O (stereo partly drawn),1,-1,-21,0,1,·,·
Cc1nc(N2CCN(c3ccccc3F)CC2)[nH]c(=O)c1C,-6,5,9,-1,-2,·,·
O=C(CN1C(=O)NC(Cc2ccccc2)C1=O)Nc1ccc(OC(F)F)cc1 (stereo not drawn),0,4,-15,-1,5,·,·
CC(C)C(=O)Nc1ccc2c(c1)nc(CCN1CCN(c3ccccn3)CC1)n2C,-4,8,17,-2,-5,·,·
O=C(NC1CCCC1)C1CCN(C(=O)c2ccc(Cl)cc2Cl)CC1,1,-7,2,1,-1,·,·
Cc1cccc(N(C)S(=O)(=O)c2c(C)noc2C)c1,7,10,9,-2,-2,·,·
SMILES,m5-HT2A agonist,MOR-DOR inv ag,HTR5A inv ag,OPRM1-OPRD1 ag,HTR5A ag,OPRM1 ag,HTR2A ag conf
COc1ccc(N2CCN(c3cc(=O)n(Cc4ccc(F)cc4)c(=O)[nH]3)CC2)cc1,16*,6,5,-1,-2,-1,-1
O=Cc1c[nH]c2cccc(OCc3ccccc3)c12,2,-9,-12,1,4,·,·
COc1cc(NC(=O)CN2CCN(C(=O)C3CCCO3)CC2)c(OC)cc1Cl (stereo not drawn),10,17,-32,-3,1,·,·
COc1ccc(NC(=O)C2CC(=O)N(c3ccccc3C)C2)c(OC)c1 (stereo not drawn),15*,14,10,-3,-3,-1,-3
CCOC(=O)c1ccc(NC(=O)CSc2nnc(CNC(=O)c3ccccc3F)o2)cc1,2,-6,-25,1,-1,·,·
COc1ccc(N(CC(=O)NCCSc2ccccn2)S(=O)(=O)c2ccccc2)cc1OC,3,-1,-15,0,4,·,·
CCc1ccc(OCCCC(=O)Nc2ccc(S(=O)(=O)Nc3cc(C)nc(C)n3)cc2)cc1,15*,-10,0,1,0,-1,-7
CCS(=O)(=O)c1ccc(-c2csc(-c3ccccc3)n2)c(Cl)c1Cl,16*,6,-15,-1,7,0,2
O=C(Nc1nncs1)c1cc(S(=O)(=O)N2CCOCC2)ccc1Cl,7,0,-2,0,2,·,·
CN(CC(=O)Nc1cccnc1)S(=O)(=O)c1ccc(Br)cc1,17*,16,-1,-5,2,-1,-4
CCCCCC(=O)N1C[C@H](n2cc(-c3ccc(F)cc3)nn2)[C@@H](O)C[C@@H]1c1ccc(C)cc1,23*,·,·,·,·,0,0
COC(=O)C(CCSC)NC(=O)Cn1ncc2c(=O)oc3ccccc3c21 (stereo not drawn),23*,4,-4,-1,1,-1,0
Cc1cccc(C)c1NC(=O)c1cn(-c2ccccc2)nc1-c1ccccc1,21*,-9,-32,2,0,-1,10
CC1=CC(C)(C)N2C(=O)C3(C(C#N)=C(N)OC4=C3C(=O)CC(C)(C)C4)c3c(C)c(C)cc1c32 (stereo not drawn),-3,-4,-26,1,7,·,·
COc1ccc(C2=NO[C@@](CC(=O)O)(C(=O)Nc3ccc4c(c3)OCCO4)C2)cc1,16*,1,-18,0,5,1.0*,2
O=C1CC2(CCN(C(=O)COc3ccccc3F)CC2)Oc2ccccc21,0,-4,-4,1,2,·,·
CCc1c(C)nc(N2CCN(c3ccccc3F)CC2)[nH]c1=O,20*,-8,1,2,0,0.9*,4
CC(=O)Nc1ccc(S(=O)(=O)N2c3ccccc3NC(=O)CC2C)c(Cl)c1 (stereo not drawn),17*,·,·,·,·,0,-1
C=Cc1ccc(Cn2c(=O)n(CCCOC)c(=O)c3sccc32)cc1,3,5,-4,-1,1,·,·
CC(C)CNC(=O)/C=C/C=C/CCCC/C=C/c1ccc2c(c1)OCO2,-4,-5,-6,1,11,·,·
CCN(CC(=O)NCc1ccc(F)cc1)C(=O)c1ccc(COc2ccccc2)cc1,-12,3,-5,-1,-3,·,·
CS(=O)(=O)Nc1cccc(C(=O)CC2(O)C(=O)Nc3ccccc32)c1 (stereo not drawn),0,17,5,-3,-2,·,·
O=C(NC1CC1)c1ccc2c(Cl)c3c(nc2c1)CCCC3,6,6,-37,-1,4,·,·
CCC(=O)Nc1nnc(SCc2cccc(F)c2)s1,21*,1,7,0,-3,-1,-5
